Source: PubChem
Most compounds without a hit are left out; they make up all but 2.4% or so of the library.
D2 ag-1: human D2 receptor agonism in beta-arrestin assay; AID 624465; 360,000 tested, 0.084% active; DiscoveRx PathHunter D2 beta-arrestin, luminescence, 90 min; 100% = 57 uM dopamine signal; activation, % (no concentration beside the values); P14416; in the data active means activation above about 40%; inconclusive means between about 15% and that limit
Target sequence (P14416 whole entry, looked up): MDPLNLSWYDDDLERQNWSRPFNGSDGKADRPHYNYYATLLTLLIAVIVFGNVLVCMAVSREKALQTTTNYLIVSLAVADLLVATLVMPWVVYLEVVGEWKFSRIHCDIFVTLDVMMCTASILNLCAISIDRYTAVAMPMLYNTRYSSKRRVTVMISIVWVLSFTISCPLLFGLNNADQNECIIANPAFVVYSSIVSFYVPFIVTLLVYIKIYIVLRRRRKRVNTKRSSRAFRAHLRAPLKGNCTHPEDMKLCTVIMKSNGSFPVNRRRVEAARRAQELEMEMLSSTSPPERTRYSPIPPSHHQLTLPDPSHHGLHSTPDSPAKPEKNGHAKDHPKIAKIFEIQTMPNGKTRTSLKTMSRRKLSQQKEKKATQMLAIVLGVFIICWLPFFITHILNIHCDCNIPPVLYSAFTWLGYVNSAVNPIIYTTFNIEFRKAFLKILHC
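DiscoveRx PathHunter D2 beta-arrestin cells (2,100/well) attached overnight, then compound-stimulated 90 min at 37 C in HBSS/10 mM HEPES/0.1% Tween-20 buffer; beta-galactosidase complementation read by luminescence after 1 h at ambient temperature. Dopamine 57 uM final (EC100) as control.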
D2 PAM-1: human D2 receptor positive allosteric modulation; DiscoveRx D2 beta-arrestin cells, luminescence, 90 min; 100% = 57 uM dopamine signal; P14416; 360,000 tested, 0.23% active; potentiation, % (test concentration not listed); in the data active means potentiation above about 50%; inconclusive means mostly about 30% to 49%
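D2 cells co-treated with compound plus 50 nM dopamine (EC20) for 90 min at 37 deg C to detect potentiation. Beta-arrestin recruitment was read as enzyme-fragment luminescence after 1 h at ambient temperature. Full response was set by 57 uM dopamine.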
D2 ag-2: agonists of human D2 dopamine receptor; HEK293 T-REx D2 cells, calcium flux agonist mode; AID 485358; P14416; 340,000 tested, 0.53% active; activation, % at 2 µM;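 active means activation over 3 SD above normal in the single-dose calcium agonist read, cut at about 30% in these data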
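In this primary screen, compounds producing a positive calcium signal within 180 s of addition to tetracycline-induced, force-coupled HEK293 Trex D2 cells are flagged; cells are dye-loaded with a no-wash calcium kit beforehand.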
D2 PAM-2: D2 dopamine receptor (human) potentiation; 340,000 tested, 0.34% active; P14416; potentiation, % at 10 µM; HEK293 T-REx D2, calcium flux, EC20 dopamine potentiation;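 active means potentiation over 3 SD above the plate norm, cut at about 30% in these data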
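Potentiation of an EC20 dopamine calcium response is measured in a force-coupled, tetracycline-inducible Hek293 Trex D2 line. Compound-only kinetic reads over 180 s flag agonists before dopamine addition.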
D2 antag: antagonists of human D2 dopamine receptor; inhibition, % at 10 µM; HEK293 TREx D2 cells, calcium flux, dopamine EC80; 340,000 tested, 2% active; in the data active means inhibition above about 30%; inactive means below that, where a call was filed
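HEK293 T-REx D2 cells, tet-induced, calcium dye no-wash. Cpd pintool add, 180 s kinetic, then EC80 DA, 180 s kinetic. Ca flux read.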
Hits are given with their value; – = inactive; ? = inconclusive; · = no result shown.

SMILES | D2 ag-1 | D2 PAM-1 | D2 ag-2 | D2 PAM-2 | D2 antag
CN1/C(=C\C(=O)C(F)F)C(C)(C)c2ccccc21 | – | – | – | – | 46.7
CCOc1ccc(CNCc2c(C(=O)O)c(C)n(Cc3ccc(F)cc3Cl)c2C)cc1 | · | · | – | – | ·
CCOC(=O)C1CCCN(C(=O)CNC(=O)c2nn(-c3ccc(OC)c(Cl)c3)c(=O)c3ccccc23)C1 (configuration not stated) | – | – | – | – | –
Cc1ccccc1NC(=O)Nc1nnc(N2CCCCCC2)s1 | · | · | – | – | ·
Cc1cc(NC(=O)CSc2nnc(-c3cccs3)n2N)no1 | – | – | – | – | 39
CC(C)Cc1nnc(NC(=O)c2cc(-c3ccncc3)nc3ccccc23)s1 | – | – | – | – | –
CN(C)c1ccc(N=Cc2cccn2C)cc1 | – | – | – | 31 | –
COc1ccc(CN(C(=O)Nc2cc(C)ccc2C)C2CCN(C(C)=O)CC2)cc1 | · | · | – | – | ·
CCOc1ccccc1N1CCN(Cc2cn[nH]c2-c2ccc(F)cc2)CC1 | – | – | – | – | 81
Cc1ccc(S(=O)(=O)c2cn(C)c3cc(N4CCCCCC4)c(F)cc3c2=O)cc1 | · | · | – | – | ·
Clc1cccc(OCCCCN2CCCCC2)c1 | – | – | – | – | 76.8
Cc1ccc2c(c1)C1CN(C)CCC1N2Sc1ccccc1[N+](=O)[O-] (configuration not stated) | – | – | – | – | 43
Cc1nn(-c2ccc(N3CCCC3)nn2)c(C)c1CCC(=O)N1CCN(c2ccccc2)CC1 | · | · | – | – | ·
Cc1cccc(NS(=O)(=O)c2ccc(-c3ccc(=O)[nH]n3)o2)c1 | – | – | · | · | ·
CCN(CC)CCOC(=O)c1ccc(NC(=O)CSc2nnc(-c3cccs3)n2CC)cc1 | – | 74 | · | · | ·
COc1ccc(Cl)cc1NC(=O)CSc1cn(CC(=O)N2CCCCC2)c2ccccc12 | · | · | – | – | ·
Cc1cccc(NC2=C/C(=N/S(=O)(=O)c3cccs3)c3ccccc3C2=O)c1 | ? | 95.7 | – | – | –
CC(C)(C)OC(=O)N1CCC(CC2CC(c3cccc(Br)c3)=NO2)(C(=O)NCC2CCCCC2)CC1 (configuration not stated) | – | – | – | – | –
CCOc1ccc(C(=O)NC2CC3CCCC(C2)N3Cc2ccccc2)cc1 (configuration not stated) | – | – | · | · | ·
Cn1c(C(=O)NCc2ccccc2Cl)cc2sc(Cl)cc21 | · | · | – | – | ·
O=C(CN1Cc2ccccc2C1=O)Nc1cc(F)ccc1F | · | · | – | – | ·
Cc1ccc(NC2=C(NC(=O)c3ccccc3)C(=O)c3ccccc3C2=O)cc1Cl | – | 65.0 | – | – | –
COc1ccc(-n2ncc3c(NC4CCCC4)ncnc32)cc1 | · | · | – | – | ·
O=C(COC(=O)c1ccc(F)c(S(=O)(=O)N2CCOCC2)c1)c1ccc(Br)cc1 | – | – | – | 37.7 | 36.4
Cc1cc(=O)oc2cc(OC(=O)c3cncc(Br)c3)ccc12 | – | – | – | – | 30.8
SMILES | D2 ag-1 | D2 PAM-1 | D2 ag-2 | D2 PAM-2 | D2 antag
CCOC(=O)N1CCN(Cc2nc3cc(NC(=O)C(C)C)ccc3n2C(C)C)CC1 | · | · | – | – | ·
COCC(=O)N1c2nc(-c3ccco3)nn2C2(CCCCC2)[C@@H]2CCCC[C@@H]21 | · | · | – | – | ·
COC(=O)c1ccccc1NC(=O)NC1CCN(Cc2ccccc2)CC1 | – | – | – | – | 64
Cc1ccc2c(c1Br)/C(=N/N1C(=O)c3ccccc3C1=O)C(=O)N2 | – | – | – | – | –
COc1ccc(-c2cc(C)no2)cc1S(=O)(=O)NCCCN1CCCCCC1 | – | – | – | – | 33.7
Cc1ccc(S(=O)(=O)NNC(=O)CCC(=O)Nc2ccc(C)c(C)c2)cc1 | – | – | – | – | 32
Nc1nnc(SCC(=O)Nc2cc(C(F)(F)F)ccc2N2CCOCC2)s1 | – | – | – | – | 86.8
COc1ccc(OC)c(-c2nnc3n(Cc4ccc(C)cc4)c(=O)c4ccccc4n23)c1 | · | · | – | – | ·
CCCCn1c(N)c(N(CC(C)C)C(=O)C2CC(=O)N(c3ccc4c(c3)OCCO4)C2)c(=O)[nH]c1=O (configuration not stated) | – | – | – | – | 39
O=C1CC2(CCCC2)CC(=O)N1CCCCN1CCN(c2ncccn2)CC1 | – | – | – | – | 88
CCc1cccc(-n2nnc(-c3nc(-c4ccc5c(c4)OCO5)no3)c2C)c1 | · | · | · | – | ·
Cc1nn(C)c2c1c(-c1ccccc1)cc(=O)n2CC(=O)NC(C)c1ccccc1 (configuration not stated) | · | · | – | – | ·
